# Reference: PubChem BioAssay (Tox21)
# Values joined by “and” are separate entries in the source; they are usually repeats but may differ in a detail not shown here. Equal values may be shown once. Results filed as inconclusive are left out. A call without a number means that no potency is given here. A structure can be active in one record and inactive in another. Active and inactive are the calls of the source. Unless noted, the call rests on the fitted dose curve.
# Assays:
# [1] = target: Glucocorticoid receptor (Homo sapiens) (UniProt P04150); assay: qHTS assay to identify small molecule antagonists of the glucocorticoid receptor (GR) signaling pathway (AID 720692; active means well fitted inhibition curve with a large enough effect in the signal ratio in the repeat runs, not every such curve was filed as active; the % refers to the signal ratio)
# How it was run: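 In a 1536-well cell format, compounds were added 4 h after seeding GR-bla HeLa cells, together with dexamethasone at 5 nM final; reporter activity was measured by FRET-substrate fluorescence following 18 h at 37 C.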
# Aromatase (Homo sapiens) = Aromatase (Homo sapiens) (UniProt P11511); assay: qHTS assay to identify aromatase inhibitors (AID 743083; active means well fitted inhibition curve with a large enough effect in the repeat runs; further: series mostly up to about 70 µM; nearly all actives have a fitted effect of over 55% in size)
# [2] = target: Acetylcholinesterase (Homo sapiens) (UniProt P22303); assay: Acetylcholinesterase (AChE) small molecule antagonists: colormetric cell-based qHTS assay (AID 1347395); further: nearly all actives have a fitted effect of over 30% in size; further: potency means the concentration at half of the fitted maximal effect
# How it was run: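 AChE inhibition read colorimetrically via DTNB–thiocholine in SH-SY5Y cells. Compound 30 min, substrate 90 min, both 37 C.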
# [3] = target: Acetylcholinesterase (Homo sapiens) (UniProt P22303); assay: Acetylcholinesterase (AChE) small molecule antagonists: enzyme-based qHTS assay (AID 1347397); details: Potency: AChE enzyme activity inhibition; outcome: AChE enzyme activity inhibition; further: nearly all actives have a fitted effect of over 55% in size
# How it was run: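 Colorimetric DTNB read-out of thiocholine released from acetylthiocholine by recombinant human AChE (50 mU/mL as dispensed). Compounds were preincubated 30 min at RT before substrate/DTNB addition, with a 10 min RT reaction.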
# [4] = target: Acetylcholinesterase (Homo sapiens) (UniProt P22303); assay: Acetylcholinesterase (AChE) small molecule antagonists: fluorescence cell-based qHTS assay (AID 1347398); details: Potency: AChE activity; outcome: AChE activity; further: nearly all actives have a fitted effect of over 50% in size; further: potency means the concentration at half of the fitted maximal effect
# How it was run: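 SH-SY5Y, 2,000 cells/well, attached overnight; cmpd 30 min 37 C; acetylthiocholine/Thiolite Green cocktail 40 min RT; fluorescence Ex/Em 490/520 nm.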
# [5] = target: Acetylcholinesterase (Homo sapiens) (UniProt P22303); assay: Acetylcholinesterase (AChE) small molecule antagonists: enzyme-based qHTS assay with human liver microsomes (AID 1347399); details: Potency: qHTS inhibition; outcome: qHTS inhibition; further: nearly all actives have a fitted effect of over 60% in size
# How it was run: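 Recombinant human AChE (50 mU/mL in the enzyme mix) and human liver microsomes (0.25 mg/mL final) were preincubated with compound and NADPH (0.25 mg/mL final) for 30 min at 37 C. Acetylthiocholine/DTNB was then added; thiocholine was read colorimetrically after 10 min at room temperature.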
# Sequence of Acetylcholinesterase (Homo sapiens) (P22303 whole entry, looked up): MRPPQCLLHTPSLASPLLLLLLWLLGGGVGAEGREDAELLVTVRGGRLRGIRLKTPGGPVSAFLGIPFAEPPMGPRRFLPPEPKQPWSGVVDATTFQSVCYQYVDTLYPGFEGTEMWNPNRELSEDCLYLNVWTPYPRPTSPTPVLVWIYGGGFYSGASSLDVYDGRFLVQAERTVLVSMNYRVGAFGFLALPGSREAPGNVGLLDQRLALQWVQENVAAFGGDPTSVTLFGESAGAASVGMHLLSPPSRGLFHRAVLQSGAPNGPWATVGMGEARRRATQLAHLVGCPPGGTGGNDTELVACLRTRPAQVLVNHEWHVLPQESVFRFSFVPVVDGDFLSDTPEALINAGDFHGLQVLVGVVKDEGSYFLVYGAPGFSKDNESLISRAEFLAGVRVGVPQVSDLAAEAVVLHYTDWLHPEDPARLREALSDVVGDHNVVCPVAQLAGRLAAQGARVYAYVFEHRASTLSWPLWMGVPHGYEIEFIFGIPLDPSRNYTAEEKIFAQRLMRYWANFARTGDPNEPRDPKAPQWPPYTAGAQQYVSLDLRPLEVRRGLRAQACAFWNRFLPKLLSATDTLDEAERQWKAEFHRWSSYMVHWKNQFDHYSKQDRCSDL
# Sequence of Glucocorticoid receptor (Homo sapiens) (P04150 whole entry, looked up): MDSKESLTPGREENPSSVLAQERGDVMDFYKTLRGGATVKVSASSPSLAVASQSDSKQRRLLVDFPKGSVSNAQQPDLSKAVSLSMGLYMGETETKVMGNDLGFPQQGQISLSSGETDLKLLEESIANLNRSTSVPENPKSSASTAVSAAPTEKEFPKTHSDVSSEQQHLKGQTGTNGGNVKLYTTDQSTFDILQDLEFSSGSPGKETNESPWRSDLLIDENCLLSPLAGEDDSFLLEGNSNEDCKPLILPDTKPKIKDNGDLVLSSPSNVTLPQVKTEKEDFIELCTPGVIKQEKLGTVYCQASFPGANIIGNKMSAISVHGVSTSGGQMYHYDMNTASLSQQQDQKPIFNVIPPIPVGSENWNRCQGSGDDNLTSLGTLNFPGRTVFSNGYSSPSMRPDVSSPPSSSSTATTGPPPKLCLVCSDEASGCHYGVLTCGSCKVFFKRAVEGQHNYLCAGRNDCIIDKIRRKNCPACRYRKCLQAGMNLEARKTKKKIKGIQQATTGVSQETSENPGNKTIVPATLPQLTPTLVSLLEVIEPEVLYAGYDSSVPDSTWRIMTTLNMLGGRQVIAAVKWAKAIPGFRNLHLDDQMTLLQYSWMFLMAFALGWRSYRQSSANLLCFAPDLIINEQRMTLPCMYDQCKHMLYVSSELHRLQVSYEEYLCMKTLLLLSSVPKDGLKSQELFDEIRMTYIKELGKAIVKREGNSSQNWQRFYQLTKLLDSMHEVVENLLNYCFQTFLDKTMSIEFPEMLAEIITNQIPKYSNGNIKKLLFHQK
# Sequence of Aromatase (Homo sapiens) (P11511 whole entry, looked up): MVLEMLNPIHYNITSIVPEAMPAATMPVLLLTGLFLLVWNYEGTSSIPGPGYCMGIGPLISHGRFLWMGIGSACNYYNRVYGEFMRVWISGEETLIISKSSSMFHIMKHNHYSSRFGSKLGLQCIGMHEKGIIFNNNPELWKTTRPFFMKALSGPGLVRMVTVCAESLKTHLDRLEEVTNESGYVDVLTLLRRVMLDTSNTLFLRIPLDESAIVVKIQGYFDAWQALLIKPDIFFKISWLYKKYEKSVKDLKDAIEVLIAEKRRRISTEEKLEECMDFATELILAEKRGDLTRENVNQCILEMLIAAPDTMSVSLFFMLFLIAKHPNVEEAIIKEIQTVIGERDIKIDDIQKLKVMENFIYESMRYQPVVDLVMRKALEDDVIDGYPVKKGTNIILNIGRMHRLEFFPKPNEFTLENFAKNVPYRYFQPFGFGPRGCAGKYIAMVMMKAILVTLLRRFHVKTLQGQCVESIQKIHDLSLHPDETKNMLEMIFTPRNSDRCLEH
structure (smiles),measurement,setting,value
Brc1ccc(-c2ccccc2)cc1,Potency,[1],inactive
same,Potency,Aromatase (Homo sapiens),inactive
same,Potency,[2],inactive
same,Potency,[3],inactive
same,Potency,[4],inactive
same,Potency,[5],inactive
COC(=O)Nc1nc2ccc(C(=O)C3CC3)cc2[nH]1,Potency,[2],inactive
same,Potency,[3],inactive
same,Potency,[5],inactive
c1cnc(N2CCN(Cc3ccc4c(c3)OCO4)CC2)nc1,Potency,[2],inactive
same,Potency,[4],inactive
CCCCCCCCCCCCN1CCCC1=O,Potency,[2],inactive
same,Potency,[3],inactive
same,Potency,[5],inactive
CC(C)(C)C(=O)CCc1ccc(Cl)cc1,Potency,[2],inactive
same,Potency,[3],inactive
same,Potency,[5],inactive
O=C1OC(c2ccc(O)cc2)(c2ccc(O)cc2)c2ccccc21,Potency,[2],35.6 µM (active) and 24.5 µM (active)
same,Potency,[3],inactive
same,Potency,[5],inactive
COc1ccc(CN(CCN(C)C)c2ccccn2)cc1,Potency,[2],inactive
same,Potency,[3],inactive
same,Potency,[5],inactive
COC(=O)c1sccc1S(N)(=O)=O,Potency,[2],inactive
same,Potency,[4],inactive
same,Potency,[5],inactive
C/C=C\C/C=C/CCCCCCCCOC(C)=O,Potency,[2],inactive
same,Potency,[3],inactive
same,Potency,[5],inactive
CCC(C)(C)C1CCC(O)CC1 (stereo not drawn),Potency,[2],inactive
same,Potency,[4],inactive
same,Potency,[5],inactive
OCC1CC=CCC1 (stereo not drawn),Potency,[2],inactive
same,Potency,[3],inactive
same,Potency,[5],inactive
Cc1onc(-c2ccccc2Cl)c1C(=O)N[C@@H]1C(=O)N2[C@@H]1SC(C)(C)[C@@H]2C(=O)O,Potency,[2],inactive
same,Potency,[4],inactive
Nc1ccc(S(=O)(=O)Nc2ccnn2-c2ccccc2)cc1,"activity, negative = inhibition",[2],-0.528% [at 23.6 µM] (inactive)
same,"activity change, negative = inhibition",[3],-0.415% [at 23.6 µM] (inactive)
same,"activity change, negative = inhibition",[5],-0.674% [at 23.6 µM] (inactive)
Cc1cccc(C)c1OCC(=O)N[C@@H](Cc1ccccc1)[C@@H](O)C[C@H](Cc1ccccc1)NC(=O)[C@H](C(C)C)N1CCCNC1=O,Potency,[2],inactive
same,Potency,[3],inactive
same,Potency,[5],inactive
CCCCCCCCS(=O)(=O)Cl,Potency,[2],inactive
same,Potency,[3],inactive
same,Potency,[5],inactive
CN(C)c1ccc(C(=N)c2ccc(N(C)C)cc2)cc1,Potency,[2],7.01 µM (active) and inactive
same,Potency,[3],inactive
same,Potency,[5],inactive
COC(=O)[C@H]1[C@H]2C[C@@H]3c4[nH]c5cc(OC)ccc5c4CCN3C[C@H]2C[C@@H](OC(=O)c2cc(OC)c(OC)c(OC)c2)[C@@H]1OC,Potency,[2],inactive
same,Potency,[3],inactive
same,Potency,[5],inactive
CCCCCCCCCCCCc1ccccc1O,Potency,[2],inactive
same,Potency,[4],inactive
same,Potency,[5],inactive
Cc1ccc(O)c(-n2nc3ccccc3n2)c1,Potency,[2],inactive
same,Potency,[3],inactive
same,Potency,[5],inactive
Cc1cccc(OCC(O)CNC(C)(C)C)c1C (stereo not drawn),Potency,[2],inactive
same,Potency,[3],inactive
same,Potency,[5],inactive
Cc1ccc2ccc(Cl)cc2n1,Potency,[2],inactive
same,Potency,[3],inactive
same,Potency,[5],inactive
CCCC(=O)OCC(COC(=O)CCC)OC(=O)CCC,Potency,[2],inactive
same,Potency,[3],inactive
same,Potency,[5],inactive
O=C1CCCc2c(O)cccc21,Potency,[2],inactive
same,Potency,[4],inactive
same,Potency,[5],inactive
CCCCC(CC)COC(=O)c1ccccc1 (stereo not drawn),Potency,[2],inactive
same,Potency,[3],inactive
same,Potency,[5],inactive
CCCOCCO,Potency,[2],inactive
same,Potency,[3],inactive
same,Potency,[5],inactive
COc1cccc2sc(N)nc12,Potency,[2],inactive
same,Potency,[4],inactive
same,Potency,[5],inactive
Fc1ccc(Br)cc1,Potency,[2],inactive
same,Potency,[4],inactive
same,Potency,[5],inactive
CCc1ncc(C)[nH]1,Potency,[2],inactive
same,Potency,[3],inactive
same,Potency,[5],inactive
Cc1cc(C(C)(C)C)c(O)c(C(C)(C)C)c1,Potency,[2],inactive
same,Potency,[4],inactive
same,Potency,[5],inactive
CCOC(=O)C(O)c1ccccc1 (stereo not drawn),Potency,[2],inactive
same,Potency,[4],inactive
same,Potency,[5],inactive
O=C(O)c1nc(Cl)c(Cl)c(Cl)c1Cl,Potency,[2],inactive
same,Potency,[3],inactive
same,Potency,[5],inactive
CC(C)(C)c1ccc(O)c(O)c1,Potency,[2],inactive
same,Potency,[3],inactive
same,Potency,[5],inactive
C=C[Si](OCCOC)(OCCOC)OCCOC,Potency,[2],inactive
same,Potency,[3],inactive
same,Potency,[5],inactive
CC1CC(O)CC(C)(C)C1 (stereo not drawn),Potency,[2],inactive
same,Potency,[4],inactive
O=C(OCc1ccccc1)c1ccccc1,Potency,[2],inactive
same,Potency,[3],inactive
same,Potency,[5],inactive
CC1=CC[C@H](C(C)C)C=C1,Potency,[2],inactive
same,Potency,[4],inactive
same,Potency,[5],inactive
CCc1cc(C(C)(C)C)c(O)c(C(C)(C)C)c1,Potency,[2],inactive
same,Potency,[3],inactive
same,Potency,[5],inactive
CC(C)[N+](C)(CCOC(=O)C1c2ccccc2Oc2ccccc21)C(C)C,Potency,[2],inactive
same,Potency,[3],inactive
same,Potency,[5],inactive
CCC/C=C/C=O,Potency,[2],inactive
same,Potency,[3],inactive
same,Potency,[5],inactive
CC1=CCC(C(C)(C)O)CC1 (stereo not drawn),Potency,[2],inactive
same,Potency,[3],inactive
same,Potency,[5],inactive
C1CCSC1,Potency,[2],inactive
same,Potency,[3],inactive
same,Potency,[5],inactive
CNC(=O)CN(CCN(CCN(CC(=O)[O-])CC(=O)NC)CC(=O)[O-])CC(=O)[O-].O.[Gd+3],Potency,[2],inactive
same,Potency,[4],inactive
same,Potency,[5],inactive
O=C1NCCN1,Potency,[2],inactive
same,Potency,[4],inactive
same,Potency,[5],inactive
CCC(C)CO (stereo not drawn),Potency,[2],inactive
same,Potency,[4],inactive
same,Potency,[5],inactive
COc1ccc(S(=O)(=O)Nc2nnc(CC(C)C)s2)cc1,Potency,[2],inactive
same,Potency,[4],inactive
same,Potency,[5],inactive
CCCCc1nc2cccnc2n1Cc1ccc(-c2ccccc2-c2nnn[nH]2)cc1,Potency,[2],inactive
same,Potency,[4],inactive
same,Potency,[5],inactive
O=[N+]([O-])C(CO)(CO)CO,Potency,[2],inactive
same,Potency,[4],inactive
same,Potency,[5],inactive
CCCCCCC/C=C/C=O,Potency,[3],inactive
same,Potency,[4],inactive
same,Potency,[5],inactive
CCCCOC(=O)C(=O)OCCCC,Potency,[2],inactive
same,Potency,[4],inactive
same,Potency,[5],inactive
CC(=O)[C@H]1CC[C@H]2[C@@H]3CCC4=CC(=O)CC[C@]4(C)[C@H]3CC[C@]12C,Potency,[2],39.7 µM (active) and 35.6 µM (active)
same,Potency,[4],28.1 µM (active) and 31.7 µM (active)
same,Potency,[5],inactive
OCCSc1ccccc1,Potency,[2],inactive
same,Potency,[4],inactive
same,Potency,[5],inactive
CC1CC(OC(=O)c2ccccc2O)CC(C)(C)C1 (stereo not drawn),Potency,[2],inactive
same,Potency,[4],inactive
same,Potency,[5],inactive
CC[C@]1(O)C[C@@H]2CN(CCc3c([nH]c4ccccc34)[C@@](C(=O)OC)(c3cc4c(cc3OC)N(C)[C@H]3[C@@](O)(C(=O)OC)[C@H](OC(C)=O)[C@]5(CC)C=CCN6CC[C@]43[C@@H]65)C2)C1,Potency,[3],inactive
same,Potency,[4],inactive
